Results from PubChem BioAssay AID1159580 (chemical genetic matrix, 2015).
Values joined by “and” are separate entries in the source; they are usually repeats but may differ in a detail not shown here. Equal values may be shown once. The campaign covered roughly 5,500 compounds. About 2,000 (36%) were called active. Not shown: some 18% with an inconclusive outcome. Cut-off read from the data, not from the text of the source: active = normalized growth mostly below about 0.91 (no sharp cut-off); inconclusive = no clear call, values can overlap the other calls; inactive = mostly above about 0.92. The list shows a part of the results.

Test: chemical genetic growth profiling, strain panel (AID 1159580);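 note: tested at 20 µM; growth read once vehicle control cultures reached saturation at 30 °C; 1 = growth at the plate median or of vehicle wells; lower values mean less growth of the strain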
Details: growth OD

Measured: normalized growth

Nc1nc(N)c2nc(-c3ccccc3)c(N)nc2n1
inactive: S. cerevisiae deletion strains, locus YJR075W, strain HOC1, active compounds read low 1.01 | S. cerevisiae deletion strains, locus YKL009W, strain mrt4, active compounds read low 1.02 | S. cerevisiae deletion strains, locus YKL068W, active compounds read low 1 | S. cerevisiae deletion strains, locus YKL085W, strain MDH1 (second series), active compounds read low 1.01 | S. cerevisiae deletion strains, locus YKL085W, strain MDH1, active compounds read low 1.01 | S. cerevisiae deletion strains, locus YKL160W, strain elf1, active compounds read low 1 | S. cerevisiae deletion strains, locus YKL190W, strain CNB1, active compounds read low 1 | S. cerevisiae deletion strains, locus YKR001C, strain vps1, active compounds read low 1.02 | S. cerevisiae deletion strains, locus YKR026C, strain gcn3, active compounds read low 1.01 | S. cerevisiae deletion strains, locus YKR091W, strain srl3, active compounds read low 0.998 | S. cerevisiae deletion strains, locus YLL001W, strain dnm1, active compounds read low 1 | S. cerevisiae deletion strains, locus YLL026W, active compounds read low 0.999 | S. cerevisiae deletion strains, locus YLL041C, strain sdh2, active compounds read low 0.999 | S. cerevisiae deletion strains, locus YLR027C, strain aat2, active compounds read low 1.01 | S. cerevisiae deletion strains, locus YLR039C, strain RIC1, active compounds read low 1.04 | S. cerevisiae deletion strains, locus YLR058C, strain SHM2, active compounds read low 1 | S. cerevisiae deletion strains, locus YLR102C, strain apc9, active compounds read low 1.01 | S. cerevisiae deletion strains, locus YLR113W, strain HOG1, active compounds read low 1 | S. cerevisiae deletion strains, locus YLR221C, strain rsa3, active compounds read low 0.975 | S. cerevisiae deletion strains, locus YLR258W, strain gsy2, active compounds read low 0.999 | S. cerevisiae deletion strains, locus YLR262C, strain YPT6 (second series), active compounds read low 1.02 | S. cerevisiae deletion strains, locus YLR262C, strain YPT6, active compounds read low 1 | S. cerevisiae deletion strains, locus YLR268W, strain sec22, active compounds read low 1.05 | S. cerevisiae deletion strains, locus YLR320W, strain mms22, active compounds read low 0.99 | S. cerevisiae deletion strains, locus YLR330W, strain CHS5, active compounds read low 1.01 | S. cerevisiae deletion strains, locus YLR342W, strain FKS1 (second series), active compounds read low 1.02 | S. cerevisiae deletion strains, locus YLR342W, strain FKS1, active compounds read low 0.996 | S. cerevisiae deletion strains, locus YLR357W, strain rsc2, active compounds read low 1.01 | S. cerevisiae deletion strains, locus YLR370C, strain arc18, active compounds read low 0.995 | S. cerevisiae deletion strains, locus YLR371W, strain rom2, active compounds read low 1.01 | S. cerevisiae deletion strains, locus YLR384C, strain iki3, active compounds read low 1.01 | S. cerevisiae deletion strains, locus YLR418C, strain cdc73, active compounds read low 0.972 | S. cerevisiae deletion strains, locus YML016C, strain PPZ1, active compounds read low 0.999 | S. cerevisiae deletion strains, locus YML032C, strain rad52, active compounds read low 1.02 | S. cerevisiae deletion strains, locus YML120C, strain ndi1, active compounds read low 1.02 | S. cerevisiae deletion strains, locus YML124C, strain tub3, active compounds read low 1.01 | S. cerevisiae deletion strains, locus YMR058W, strain fet3, active compounds read low 1.01 | S. cerevisiae deletion strains, locus YMR078C, strain ctf18, active compounds read low 1 | S. cerevisiae deletion strains, locus YMR125W, strain sto1, active compounds read low 1 | S. cerevisiae deletion strains, locus YMR129W, active compounds read low 0.998 | S. cerevisiae deletion strains, locus YMR205C, strain PFK2, active compounds read low 1.01 | S. cerevisiae deletion strains, locus YMR223W, strain ubp8, active compounds read low 0.994 | S. cerevisiae deletion strains, locus YMR231W, strain pep5, active compounds read low 0.997 | S. cerevisiae deletion strains, locus YMR263W, strain SAP30, active compounds read low 1 and 0.995 | S. cerevisiae deletion strains, locus YMR307W, strain GAS1, active compounds read low 1.04 and 1.01 | S. cerevisiae deletion strains, locus YNL067W, strain RPL9B, active compounds read low 0.995 | S. cerevisiae deletion strains, locus YNL071W, strain lat1, active compounds read low 0.996 | S. cerevisiae deletion strains, locus YNL153C, strain GIM3, active compounds read low 1 | S. cerevisiae deletion strains, locus YNL175C, strain NOP13, active compounds read low 0.987 | S. cerevisiae deletion strains, locus YNL183C, strain NPR1, active compounds read low 0.933 | S. cerevisiae deletion strains, locus YNL197C, strain WHI3, active compounds read low 0.967 | S. cerevisiae deletion strains, locus YNL209W, strain ssb2, active compounds read low 1 | S. cerevisiae deletion strains, locus YNL224C, strain SQS1, active compounds read low 0.995 | S. cerevisiae deletion strains, locus YNL233W, strain BNI4, active compounds read low 1 | S. cerevisiae deletion strains, locus YNL248C, strain rpa49, active compounds read low 0.969 | S. cerevisiae deletion strains, locus YNL250W, strain rad50, active compounds read low 1 | S. cerevisiae deletion strains, locus YNL271C, strain bni1, active compounds read low 1.01 | S. cerevisiae deletion strains, locus YNL298W, strain CLA4, active compounds read low 1.03 | S. cerevisiae deletion strains, locus YNL307C, strain MCK1, active compounds read low 1.01 | S. cerevisiae deletion strains, locus YNL322C, strain KRE1 (second series), active compounds read low 1.01 | S. cerevisiae deletion strains, locus YNL322C, strain KRE1, active compounds read low 1 | S. cerevisiae deletion strains, locus YNR049C, strain mso1, active compounds read low 0.993 | S. cerevisiae deletion strains, locus YNR052C, strain pop2, active compounds read low 1.01 | S. cerevisiae deletion strains, locus YOL006C, strain TOP1, active compounds read low 1.02 | S. cerevisiae deletion strains, locus YOL012C, strain htz1 0.947 | S. cerevisiae deletion strains, locus YOL147C, strain pex11, active compounds read low 1.01 | S. cerevisiae deletion strains, locus YOR001W, strain rrp6, active compounds read low 1.01 | S. cerevisiae deletion strains, locus YOR061W, strain CKA2, active compounds read low 0.999 | S. cerevisiae deletion strains, locus YOR069W, strain VPS5, active compounds read low 1 | S. cerevisiae deletion strains, locus YOR070C, strain gyp1, active compounds read low 0.991 | S. cerevisiae deletion strains, locus YOR080W, strain dia2, active compounds read low 1.01 | S. cerevisiae deletion strains, locus YOR083W, strain WHI5 (second series), active compounds read low 0.969 | S. cerevisiae deletion strains, locus YOR083W, strain WHI5, active compounds read low 0.989 | S. cerevisiae deletion strains, locus YOR106W, strain vam3, active compounds read low 1.02 | S. cerevisiae deletion strains, locus YOR136W, strain idh2, active compounds read low 0.993 | S. cerevisiae deletion strains, locus YOR144C, strain elg1, active compounds read low 1.01 | S. cerevisiae deletion strains, locus YOR184W, strain ser1, active compounds read low 0.98 | S. cerevisiae deletion strains, locus YOR231W, strain MKK1, active compounds read low 1.01 | S. cerevisiae deletion strains, locus YOR265W, strain rbl2, active compounds read low 0.996 | S. cerevisiae deletion strains, locus YOR270C, strain vph1, active compounds read low 1.01 | S. cerevisiae deletion strains, locus YOR290C, strain snf2, active compounds read low 0.991 | S. cerevisiae deletion strains, locus YOR316C, strain cot1, active compounds read low 1.01 | S. cerevisiae deletion strains, locus YPL051W, strain arl3, active compounds read low 0.993 | S. cerevisiae deletion strains, locus YPL055C, strain LGE1, active compounds read low 1.02 | S. cerevisiae deletion strains, locus YPL078C, strain atp4, active compounds read low 1.01 | S. cerevisiae deletion strains, locus YPL106C, strain sse1, active compounds read low 0.995 | S. cerevisiae deletion strains, locus YPL240C, strain hsp82, active compounds read low 1 | S. cerevisiae deletion strains, locus YPL241C, strain CIN2, active compounds read low 1 and 0.998 | S. cerevisiae deletion strains, locus YPL256C, strain CLN2, active compounds read low 0.99 | S. cerevisiae deletion strains, locus YPR119W, strain clb2, active compounds read low 1 | S. cerevisiae deletion strains, locus YPR141C, strain kar3, active compounds read low 1.01 | S. cerevisiae deletion strains, locus YPR163C, strain tif3, active compounds read low 1.02 | S. cerevisiae deletion strains, locus YPR167C, strain met16, active compounds read low 1.01 | S. cerevisiae deletion strains, strain wtn01, active compounds read low 1.01 | S. cerevisiae strains, strain wild type, active compounds read low 0.997
